# Records with an inconclusive call do not appear. A call without a number means that no potency is given here. Activity calls are given as the source filed them. The call rests on the fitted dose curve; in most records, active means well fitted curve in the direction sought with a large enough effect; inconclusive means small, poorly fitted or top-dose-only effect, or another doubt; inactive means no such curve, though single readings can be large; an effect the other way counts as inactive or inconclusive.
# Molecular target: Aldehyde dehydrogenase, mitochondrial (Homo sapiens) (UniProt P05091)
# Assay: qHTS for Inhibitors of the Aldehyde Dehydrogenase Family (ALDH2) Primary screen (AID 2061308); further: nearly all actives have a fitted effect of over 55% in size
# Details: ALDH2 enzyme inhibition qHTS, 1536-well; series mostly up to 56 µM
row,Structure (SMILES),Potency
1,Cc1ccc(NS(=O)(=O)c2cc3c(cc2C)OCC(=O)N3)cc1C,inactive
2,COc1ccc(CCC(=O)NCCc2nc3ccccc3n2CCOc2ccc(C)cc2)cc1,inactive
3,Cc1ccc(S(=O)(=O)Nc2ccccc2CNc2nc(-c3ccccc3)cs2)cc1,inactive
4,Cc1cc2c(s1)c1cnn(Cc3c(F)c(F)c(C)c(F)c3F)c(=O)c1n2C,inactive
5,Cc1cc(C)nc(NC(=S)N2CCN(c3cccc(S(C)=O)c3)CC2)c1 (stereo not given),inactive
6,COc1ccc(CN2C(=O)c3ccccc3NC2c2ccc(OC)c(COc3c(C)cc(NC(C)=O)cc3C)c2)cc1 (stereo not given),inactive
7,CN(Cc1cccs1)c1nc(-c2ccccc2C(F)(F)F)nc2ccccc12,inactive
8,O=C(Nc1ccc2sccc2c1)Nc1nnc(-c2cccnc2)s1,inactive
9,Cc1cn([C@H]2C[C@H](N[S+](=O)([O-])Cc3cccc(Cl)c3)[C@@H](CO)O2)c(=O)[nH]c1=O,inactive
10,C[C@@H]1[C@H]2[C@H](O[C@@H]3O[C@H](CO)[C@@H](O)[C@H](O)[C@H]3O)OC=C(C(=O)O)[C@H]2C[C@@H]1O,inactive
11,O=C(O)c1cc(F)c(S(=O)(=O)N2CCN(S(=O)(=O)c3ccc4c(c3)OCCO4)CC2)cc1F,inactive
12,O=C1CCCC2=C1C(c1ncccc1C(F)(F)F)N=C(Nc1nc3ccccc3o1)N2 (stereo not given),inactive
13,Cc1cc(-c2cnc(N)c3c(-c4ccc5scnc5c4)csc23)n(C)n1,inactive
14,COc1ccc(-c2ccc3ncnc(NCC4CCCO4)c3c2)cc1OC (stereo not given),inactive
15,CC(C)(C)OC(=O)NCc1nnc(-c2cc3ccccc3[nH]2)o1,inactive
16,N[C@@H](Cc1ccc(O[S+](=O)([O-])c2cccc3cnccc23)cc1)C(=O)N1CCN(c2ccccc2)CC1,inactive
17,CCCCNc1nc(C)nc2c1nc(-c1ccccc1)n2C1CCN(Cc2ccccc2)C1 (stereo not given),inactive
18,CC(=O)O[C@@H]1CC(C)=C2[C@H]1[C@H](C)CC[C@H]2/C=C(\C)C(=O)O,inactive
19,Cc1cccc(-c2ccc3ncnc(N(C)Cc4ccco4)c3c2)c1,inactive
20,CN(CCc1cnc[nH]1)c1ncnc2ccc(-c3ccc4c(c3)OCO4)cc12,inactive

row,Structure (SMILES),Potency
1,Cc1cc2c(s1)c1cnn(Cc3ccc(Cl)c(Cl)c3)c(=O)c1n2C,inactive
2,Cc1ccc(N2C(=O)c3ccccc3C2=O)c(C)c1,inactive
3,Cc1nc(NC2CCCCC2)c2nc(-c3ccccc3)n(CCCN3CCOCC3)c2n1,inactive
4,COc1ccc(NC(=O)C(OC(=O)CNC(=O)c2ccccc2)c2ccccc2)cc1F (stereo not given),inactive
5,CCOc1cc(F)c(CCNC(=O)c2cc3sccc3n2Cc2ccccc2)cc1OCC,inactive
6,CCOC(=O)C1CCN(C(=O)CNC(=O)Nc2ccccc2Cl)CC1,inactive
7,CCCCNc1nc(C)nc2c1nc(-c1ccccc1)n2CCN(C)C,inactive
8,C=CC(C)(C)C12CC3C(=O)N4C(CC5(C(C)(C)C=C)c6ccccc6NC45)C(=O)N3C1Nc1ccccc12 (stereo not given),inactive
9,O=C(CN1C(=O)N/C(=C\c2cn(-c3cccc(C(=O)O)c3)cn2)C1=O)Nc1ccc(Cl)cc1,inactive
10,COc1cc(C2CC(=O)Nc3c2cc(Br)c2ccccc32)cc(OC)c1OC (stereo not given),inactive
11,CC(C)(C)OC(=O)CC(=O)NNC(=O)c1cc2ccccc2[nH]1,inactive
12,Cc1scc2c1C(=O)NS2(=O)=O,inactive
13,COc1cc(O)c(C(CC(=O)N2CCCCC2)c2ccc(C)cc2)c(OC)c1 (stereo not given),inactive
14,Cc1cc(-c2nnc3n2CCC3)c(C)n1-c1ccccc1,inactive
15,Cc1ccc(-c2ccc(C(C)Nc3nc(-c4ccccc4C(C)C)ncc3C)cc2)cn1 (stereo not given),inactive
16,Cc1cnc(-c2ccccc2C(C)C)nc1NCC1CCN(c2cnccn2)CC1,inactive
17,N#Cc1nc(Nc2cccc(-c3ccccc3)c2)nc(NC2CCCC2)n1,inactive
18,CC1(C)CC(=O)C2=C(C1)NC(Nc1nc3ccccc3o1)=NC21CCCC1,inactive
19,Cc1cc(C)nc(NC(=S)N2CCN(c3ncccc3C(F)(F)F)CC2)c1,inactive
20,N#Cc1nc(Nc2cc(F)cc(Cl)c2)nc(NC2CCCC2)n1,inactive

# Molecular target: Retinaldehyde dehydrogenase 3 (Homo sapiens) (UniProt P47895)
# Assay: qHTS for Inhibitors of the Aldehyde Dehydrogenase Family (ALDH1A3) Primary screen (AID 2061315)
# Details: ALDH inhibition qHTS; series mostly up to 56 µM
row,Structure (SMILES),Potency
1,Cc1ccc(NS(=O)(=O)c2cc3c(cc2C)OCC(=O)N3)cc1C,inactive
2,COc1ccc(CCC(=O)NCCc2nc3ccccc3n2CCOc2ccc(C)cc2)cc1,inactive
3,Cc1ccc(S(=O)(=O)Nc2ccccc2CNc2nc(-c3ccccc3)cs2)cc1,inactive
4,Cc1cc2c(s1)c1cnn(Cc3c(F)c(F)c(C)c(F)c3F)c(=O)c1n2C,inactive
5,Cc1cc(C)nc(NC(=S)N2CCN(c3cccc(S(C)=O)c3)CC2)c1 (stereo not given),inactive
6,COc1ccc(CN2C(=O)c3ccccc3NC2c2ccc(OC)c(COc3c(C)cc(NC(C)=O)cc3C)c2)cc1 (stereo not given),inactive
7,CN(Cc1cccs1)c1nc(-c2ccccc2C(F)(F)F)nc2ccccc12,inactive
8,O=C(Nc1ccc2sccc2c1)Nc1nnc(-c2cccnc2)s1,inactive
9,Cc1cn([C@H]2C[C@H](N[S+](=O)([O-])Cc3cccc(Cl)c3)[C@@H](CO)O2)c(=O)[nH]c1=O,inactive
10,C[C@@H]1[C@H]2[C@H](O[C@@H]3O[C@H](CO)[C@@H](O)[C@H](O)[C@H]3O)OC=C(C(=O)O)[C@H]2C[C@@H]1O,inactive
11,O=C(O)c1cc(F)c(S(=O)(=O)N2CCN(S(=O)(=O)c3ccc4c(c3)OCCO4)CC2)cc1F,inactive
12,O=C1CCCC2=C1C(c1ncccc1C(F)(F)F)N=C(Nc1nc3ccccc3o1)N2 (stereo not given),inactive
13,Cc1cc(-c2cnc(N)c3c(-c4ccc5scnc5c4)csc23)n(C)n1,inactive
14,COc1ccc(-c2ccc3ncnc(NCC4CCCO4)c3c2)cc1OC (stereo not given),inactive
15,CC(C)(C)OC(=O)NCc1nnc(-c2cc3ccccc3[nH]2)o1,inactive
16,N[C@@H](Cc1ccc(O[S+](=O)([O-])c2cccc3cnccc23)cc1)C(=O)N1CCN(c2ccccc2)CC1,inactive
17,CCCCNc1nc(C)nc2c1nc(-c1ccccc1)n2C1CCN(Cc2ccccc2)C1 (stereo not given),inactive
18,CC(=O)O[C@@H]1CC(C)=C2[C@H]1[C@H](C)CC[C@H]2/C=C(\C)C(=O)O,inactive
19,Cc1cccc(-c2ccc3ncnc(N(C)Cc4ccco4)c3c2)c1,inactive
20,CN(CCc1cnc[nH]1)c1ncnc2ccc(-c3ccc4c(c3)OCO4)cc12,inactive

row,Structure (SMILES),Potency
1,Cc1cc2c(s1)c1cnn(Cc3ccc(Cl)c(Cl)c3)c(=O)c1n2C,inactive
2,Cc1ccc(N2C(=O)c3ccccc3C2=O)c(C)c1,inactive
3,Cc1nc(NC2CCCCC2)c2nc(-c3ccccc3)n(CCCN3CCOCC3)c2n1,inactive
4,COc1ccc(NC(=O)C(OC(=O)CNC(=O)c2ccccc2)c2ccccc2)cc1F (stereo not given),inactive
5,CCOc1cc(F)c(CCNC(=O)c2cc3sccc3n2Cc2ccccc2)cc1OCC,inactive
6,CCOC(=O)C1CCN(C(=O)CNC(=O)Nc2ccccc2Cl)CC1,inactive
7,CCCCNc1nc(C)nc2c1nc(-c1ccccc1)n2CCN(C)C,inactive
8,C=CC(C)(C)C12CC3C(=O)N4C(CC5(C(C)(C)C=C)c6ccccc6NC45)C(=O)N3C1Nc1ccccc12 (stereo not given),inactive
9,O=C(CN1C(=O)N/C(=C\c2cn(-c3cccc(C(=O)O)c3)cn2)C1=O)Nc1ccc(Cl)cc1,inactive
10,COc1cc(C2CC(=O)Nc3c2cc(Br)c2ccccc32)cc(OC)c1OC (stereo not given),inactive
11,CC(C)(C)OC(=O)CC(=O)NNC(=O)c1cc2ccccc2[nH]1,inactive
12,Cc1scc2c1C(=O)NS2(=O)=O,inactive
13,COc1cc(O)c(C(CC(=O)N2CCCCC2)c2ccc(C)cc2)c(OC)c1 (stereo not given),inactive
14,Cc1cc(-c2nnc3n2CCC3)c(C)n1-c1ccccc1,inactive
15,Cc1ccc(-c2ccc(C(C)Nc3nc(-c4ccccc4C(C)C)ncc3C)cc2)cn1 (stereo not given),inactive
16,Cc1cnc(-c2ccccc2C(C)C)nc1NCC1CCN(c2cnccn2)CC1,inactive
17,N#Cc1nc(Nc2cccc(-c3ccccc3)c2)nc(NC2CCCC2)n1,inactive
18,CC1(C)CC(=O)C2=C(C1)NC(Nc1nc3ccccc3o1)=NC21CCCC1,inactive
19,Cc1cc(C)nc(NC(=S)N2CCN(c3ncccc3C(F)(F)F)CC2)c1,inactive
20,N#Cc1nc(Nc2cc(F)cc(Cl)c2)nc(NC2CCCC2)n1,inactive

# — PubChem BioAssay (NCATS)
